# From PubChem
# tim10-1 inh: tim10-1 yeast growth inhibition | AID 463190 | 330,000 tested, 2.2% active | inhibition, % at 20 µM | S. cerevisiae tim10-1 ts strain growth, BacTiter-Glo, 24 h;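 active = inhibition of at least 40%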;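 also: mutant grown at 25 °C; 0% = DMSO wells with yeast and 100% = wells holding no yeast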
# tim23-1 inh: growth inhibitors of tim23-1 mutant yeast; 330,000 tested, 1.3% active; AID 463212; S. cerevisiae tim23-1 growth, BacTiter-Glo luminescence, 24 h; inhibition, % at 20 µM;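 active = growth inhibition of the mutant yeast at or above 50%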;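 also: temperature-sensitive mutant grown at 25 °C; plate controls were DMSO-treated mutant yeast for no effect and medium wells lacking yeast for full effect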
# TIM10 inh: growth inhibitors of TIM10 yeast strain; 330,000 tested, 1.4% active; AID 463195; inhibition, % at 10 µM; S. cerevisiae TIM10 strain growth, BacTiter-Glo luminescence, 24 h;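 active = inhibition of 40% or more at the single tested concentration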;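 also: wild-type TIM10 isogenic control strain grown at permissive 25 °C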
# NALP1 yeast inh: NALP1 inhibition. S. cerevisiae NALP1/ASC/caspase-1 growth, X-gal OD620, 72 h. inhibition, % at 10 µM. 280,000 tested, 0.61% active. AID 2071; in the data active = inhibition mostly above about 24%, no sharp cut-off; inactive = mostly below about 32%
# NALP3 yeast inh: NALP3 inhibition in yeast. Yeast reconstituted NLRP3/ASC/caspase-1, beta-gal luminescence, 24 h. inhibition, % at 10 µM. 330,000 tested, 0.39% active. AID 2825;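 active = inhibition of 50% or more; inactive = inhibition below 50%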;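 also: plate controls were induced DMSO wells for no effect and uninduced yeast grown without galactose for full effect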
# tim10 confirm: TIM10 yeast growth inhibition, confirmed. shares compounds with TIM10 inh. S. cerevisiae tim10 strain growth, BacTiter-Glo luminescence, 24 h. inhibition, % at 10 µM. 4,600 tested, 63% active. AID 463215;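 active = inhibition of yeast growth at or above a set limit in either of two replicates at 10 µM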;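 also: this counterscreen used the strain with wild-type TIM10; 0% = yeast with DMSO and 100% = medium wells lacking yeast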
# An asterisk follows results filed as active; x = not tested or not shown. Only some compounds are listed: those with a hit (about 4.1% of all), similar ones and a draw of the others.
SMILES,tim10-1 inh,tim23-1 inh,TIM10 inh,NALP1 yeast inh,NALP3 yeast inh,tim10 confirm
O=C(c1ccc2ccccc2n1)N1CCN(S(=O)(=O)c2ccccc2)CC1,9,29,14,x,10,x
NC(=O)COC(=O)CC12CC3CC(CC(Br)(C3)C1)C2,-8,4,3,5,14,x
Cc1cc(C)c2c(c1)/C(=N/NS(=O)(=O)c1ccccc1)CCC2,18,12,9,-9,-3,x
COc1ccc(/C=N/NC(=O)c2ccoc2C)cc1COc1ccc(Cl)cc1,37,25,51*,6,0,5
O=C(COc1ccccc1)Nc1ccc(S(=O)(=O)N2CCCCCC2)cc1,38,35,71*,9,1,60*
CC(OC(=O)c1ccc([N+](=O)[O-])s1)C(=O)Nc1ncc(Cl)cc1Cl (stereo unspecified),24,23,44*,8,4,2
O=C(COc1ccc2c(c1)OCO2)Nc1nccs1,14,17,14,14,14,x
CCCCn1cnc2c(sc3nc4c(cc32)CSC(C)(C)C4)c1=O,23,13,15,31,11,x
Cc1cc(C)nc(OC(C(=O)O)C(OCc2ccccc2)(c2ccccc2)c2ccccc2)n1 (stereo unspecified),-1,-1,97*,5,19,6
COc1ccc(C(=O)NCC(=O)OCC(=O)NC2CCCCCC2)cc1,14,23,9,x,3,x
COCc1cc(C)nc(N2CCN(c3ccccc3)CC2)c1C#N,19,30,8,8,10,x
COc1cc(C(C)=O)ccc1OCC(=O)Nc1ccc(Cl)c(S(=O)(=O)N2CCOCC2)c1,24,0,12,x,-1,x
O=C(NC1=NCCS1)c1csc2ccccc12,34,28,44*,21,29,28
COc1cc(C(C)=O)ccc1OCC(O)CN1CCN(c2c(C)cccc2C)CC1 (stereo unspecified),-7,-2,97*,10,19,10
Cc1ccc(O)c(C2=NOC(O)(C(F)(F)F)C2)c1 (stereo unspecified),-1,8,5,12,10,x
CCN(CC(=O)Nc1cc(Cl)ccc1C)C(=O)C1COc2ccccc2O1 (stereo unspecified),26,42,20,x,31,x
COC(=O)/C=C1/SC(=NC(=O)c2cccc([N+](=O)[O-])c2)NC1=O,2,11,1,16,4,x
COCCn1c(C23CC4CC(CC(C4)C2)C3)n[nH]c1=S,30,27,26,2,22,x
COc1cc(-c2nn3c(COc4ccccc4)nnc3s2)cc(OC)c1OC,14,8,5,-4,-4,x
Cc1ccc(F)c(CNC(=O)C2CCC(=O)N(CCCN3CCCC3=O)C2)c1F (stereo unspecified),22,6,-2,6,-2,x
CC(C)(C)n1cnc2cc(NC(=O)c3ccccc3)ccc21,-1,49,58*,15,6,64*
O=C(NN1C(=O)c2ccccc2NC1c1ccccn1)c1ccc([N+](=O)[O-])cc1 (stereo unspecified),-6,6,4,1,11,x
CN(CCc1ccccn1)C(=O)CCC1CCCN(C(=O)c2ccc3c(c2)OCCO3)C1 (stereo unspecified),2,5,-5,20,6,x
CCC(C)NC(=O)COc1ccc(OCc2ccccc2)cc1 (stereo unspecified),26,13,42*,-22,-39,34*
Clc1ccc(Cn2ccc(-c3ccc4c(c3)OCO4)n2)cc1Cl,26,25,40*,0,-25,40*
SMILES,tim10-1 inh,tim23-1 inh,TIM10 inh,NALP1 yeast inh,NALP3 yeast inh,tim10 confirm
CCn1cc(C(=O)O)c(=O)c2cnc(N3CCN(C(=S)Nc4ccccc4C(F)(F)F)CC3)nc21,-8,19,11,x,13,x
CC(C)(C)c1cc(O)c(C(C)(C)C)cc1O,31,46,47*,x,1,42*
COc1ccc(S(=O)(=O)N2CCN(C(=O)c3ccc(NC(C)=O)cc3)CC2)cc1,5,12,7,x,6,x
CC(=O)c1cc2c(cc1N/C(=N/S(=O)(=O)c1ccc(C)cc1)c1ccccc1)OCO2,26,30,43*,20,15,2
CN(C)c1ccc(N=Nc2ccccc2C(=O)OCC(=O)N2CCCCCC2)cc1,33,29,40*,34,33,-21
CC(C)COP(=O)(OCC(C)C)C(Nc1ccccc1)c1ccccc1 (stereo unspecified),32,38,41*,7,-6,34*
CC(C)(C)c1nnc(NC(=S)Nc2ccccc2)s1,35,28,45*,-8,49,24
O=C(Nc1ccc2c(c1)nc1n2CCSC1)c1ccccc1,39,40,66*,6,48,67*
COc1cc(OC)cc(-c2nc3ccccc3c(=O)n2OC(=O)c2ccccc2C)c1,36,44,48*,28,1,11
Cc1ccc(C(=O)NC(=S)Nc2ccccc2N2CCCC2)cc1[N+](=O)[O-],32,44,43*,-7,13,-39
CCOC(=O)C1CCN(S(=O)(=O)c2ccc3c(c2)CC(C)N3C(=O)C2CC2)CC1 (stereo unspecified),2,36,40*,-1,13,49*
O=C1C(c2ccnc3ccccc23)=C(O)c2ccccc21,13,23,55*,-1,10,38*
CC(=O)c1ccccc1NS(=O)(=O)c1c(C)nn(-c2ccccc2)c1C,32,48,47*,-1,-2,30
CCn1ncc(Br)c1C(=O)Nc1ccc(C(=O)OC(C)C)cc1,18,5,44*,0,18,10
Cc1cc(N=NC(=O)c2ccccc2)ccc1O,5,3,2,31,14,x
O=C(Nc1nccs1)c1csc2c1CCCC2,35,16,57*,-38,12,44*
O=C(Cn1cnc(S(=O)(=O)N2CCCC2)c1)Nc1ccc(OC(F)(F)F)cc1,-12,-6,-1,23,-8,x
CCCN1C(=O)/C(=C/c2nc3ccccc3c(=O)[nH]2)c2cc(C)ccc21,32,27,14,3,-11,x
COc1ccccc1NC(=S)N/N=C/c1ccc(O)cc1,37,47,53*,18,37,-28
C[C@H](CCC(=O)O)[C@H]1CC[C@H]2[C@@H]3[C@H](O)C[C@@H]4C[C@H](O)CC[C@]4(C)[C@H]3CC[C@]12C,-18,8,4,x,23,x
CCOC(=O)c1c(CN2CCOCC2)n(-c2ccccc2)c2cc(Br)c(O)c(CN(C)C)c12,38,35,57*,12,21,40*
CCCC(=O)NC(c1ccc(OC)c(OC)c1)c1cc(Cl)c2cccnc2c1O (stereo unspecified),26,8,-7,13,17,x
CCCC(O)(c1ccc(OC)cc1)C(CN1CCOCC1)c1ccc(Cl)cc1 (stereo unspecified),24,19,-1,14,12,x
COc1ccccc1N(CC(=O)N/N=C(\C)c1ccc(F)cc1)S(=O)(=O)c1ccccc1,9,11,3,x,-9,x
CCCN(CC(=O)Nc1ccccc1OC)C(=O)CCNC(=O)c1ccccc1OC,-4,-1,-1,x,15,x
CCOC(=O)c1cccnc1SCC(=O)NCc1ccccc1,17,-5,-12,55,18,x
NC(=S)N/N=C/c1ccc2ccccc2c1,24,30,40*,26,22,28
O=C(COC(=O)c1ccc(Cl)c(S(=O)(=O)NCc2ccccc2)c1)NCC1CCCO1 (stereo unspecified),-3,6,5,7,12,x
